PubChem BioAssay AID1986 (Sanford-Burnham Center for Chemical Genomics, 2009)
The whole screen tested about 290,000 compounds, of which about 890 (0.31%) were called active. Cut-off read from the data, not from the text of the source: active = inhibition mostly above about 52% (no sharp cut-off); inactive = mostly below about 76%. This excerpt belongs to a sample that is enriched for actives.

Experiment: cell-free HIV fusion peptide-binding blockers – biochemical, uHTS, fluorescence dequenching, primary screen (AID 1986)
Settings: 30 min, stronger effect = higher value
[1] = measured here: repeat confirmation average inhibition, at 18.6 µM

Row | Structure (SMILES) | inhibition (at 20 µM) | inhibition [1] [%]
1 | COc1ccc(CCNC(=O)Cc2cc(OC)c(OC)cc2Br)cc1OC | 1.9% (inactive) | 
2 | O=Cc1ccc2noc(-c3ccc(F)cc3)c2c1 | 75.6% (active) | 79.8
3 | NC(=O)c1c(NC(=O)C2COc3ccccc3O2)sc2c1CCN(Cc1ccccc1)C2 (centres undefined) | 103% (active) | 54
4 | O=C(O)c1ccccc1-c1ccc(/C=c2\sc3nc4cc(Br)cnc4n3c2=O)o1 | 56.9% (inactive) | 28.9
5 | COc1ccc(CC(=O)Nc2c3c(nn2-c2cccc(Cl)c2)CS(=O)(=O)C3)cc1 | -2% (inactive) | 
6 | COc1cc(/C=C(\C#N)C(=O)c2c[nH]c3ccccc23)cc(OC)c1O | 62.6% (active) | 
7 | Cc1ccc2c(nc3s/c(=C\c4ccc(-c5ccccc5C(=O)O)o4)c(=O)n32)c1C | 88% (active) | 121
8 | O=C(N/N=C/c1ccccn1)c1cc(C2CC2)[nH]n1 | -0.3% (inactive) | 
9 | O=C(NN=C1CCN(Cc2ccccc2)CC1)c1cc(Br)ccc1O | 7.6% (inactive) | 
10 | COc1cc(/C=C2/C(=N)N3C(SC)=NSC3=NC2=O)ccc1OC(=O)c1ccco1 | 59.5% (inactive) | 17.2
11 | O=C(O)CCCCCCCC(=O)O | -0.3% (inactive) | 
12 | O=C(O)c1ccccc1Nc1ccccc1C(=O)O | 4% (inactive) | 
13 | C=Cc1ccc(C(=O)NC2CCCN(Cc3ccccc3F)C2)cc1 (centres undefined) | 1.1% (inactive) | 
14 | COc1ccccc1C(=O)C1CCCN(C(=O)c2cnn(C(C)C)c2)C1 (centres undefined) | -0.2% (inactive) | 
15 | N#Cc1c(NC(=S)NC(=O)c2ccccc2)sc2c1CCCC2 | 0.9% (inactive) | 
16 | c1ccc(C2=Nc3c(ccc4ccccc34)C(c3ccncc3)=NN2)cc1 | -3% (inactive) | 
17 | COc1ccccc1/C=C/C=C1\Oc2c(ccc(O)c2CN(C)C)C1=O | 146% (inactive) | 
18 | O=C(CN1CCN(c2ccc(F)cc2)CC1)Nc1ccc(S(=O)(=O)N2CCOCC2)cc1 | 0.3% (inactive) | 
19 | O=C(NC1CCCCC1)Oc1cc2oc(=O)sc2cc1Br | -1.5% (inactive) | 
20 | CC[C@@H](C(=O)[C@@H](C)[C@@H](O)[C@H](C)CCc1ccc(C)c(O)c1C(=O)O)[C@H]1O[C@](CC)([C@H]2CC[C@](O)(CC)[C@H](C)O2)C[C@@H]1C | 56.3% (active) | 
21 | CC1CCCN(Cc2c(O)ccc3c2O/C(=C\c2ccco2)C3=O)C1 (centres undefined) | 35.5% (inactive) | 

Row | Structure (SMILES) | inhibition (at 20 µM) | inhibition [1] [%]
22 | Fc1ccc(N2CCN(C(c3cccs3)c3nnnn3CCc3ccccc3)CC2)cc1 (centres undefined) | -1.4% (inactive) | 
23 | CCCC1C2CN(C(C)C)CC=C2C(C#N)=C(N)C1(C#N)C#N (centres undefined) | -3.6% (inactive) | 
24 | CC(=O)C1=C(c2ccccc2)NC(=O)NC1c1cccs1 (centres undefined) | 0.1% (inactive) | 
25 | CC1=NOC(=O)/C1=C/c1ccc(O)cc1 | 0.5% (inactive) | 
26 | CCCCCCNc1cc2n(c(=O)n1)CCc1cc(OC)c(OC)cc1-2 | -3.2% (inactive) | 
27 | COc1ccc(NC(=O)CSc2ccc3c4c(cccc24)C(=O)c2ccccc2-3)cc1 | 77% (active) | 96.6
28 | Cc1c(NC(=O)c2ccc(Cl)s2)c(=O)n(-c2ccccc2)n1C | 0.5% (inactive) | 
29 | CCCN1C(=O)/C(=C/c2ccco2)SC1=Nc1ccc(OC)cc1 | 13.2% (inactive) | 
30 | COc1ccccc1/C=C/C=C1\Oc2c(ccc(O)c2CN2CCN(CCO)CC2)C1=O | 122% (active) | 
31 | Cc1cc(C)c2c(c1)NC(C(=O)O)C1CC=CC21 (centres undefined) | 60.2% (active) | 
32 | Cc1onc(-c2ccccc2)c1-c1csc(N/N=C/c2ccccc2)n1 | -1.5% (inactive) | 
33 | CC(C(=O)N1CCN(C(=O)c2ccco2)CC1)n1sc2ccccc2c1=O (centres undefined) | 1.6% (inactive) | 
34 | CCOCCCNc1nc2c(C)cccn2c(=O)c1/C=C1\SC(=S)N(C(C)CC)C1=O (centres undefined) | 94.5% (active) | 
35 | NC1=NC(=O)/C(=C\c2cc([N+](=O)[O-])ccc2Cl)S1 | -3.5% (inactive) | 
36 | O=C1N/C(=N\S(=O)(=O)Cc2ccccc2)S/C1=C/c1cc([N+](=O)[O-])ccc1O | 69.6% (active) | 
37 | COc1ccc(OC)c(C2C3CN(C(C)C)CC=C3C(C#N)=C(N)C2(C#N)C#N)c1 (centres undefined) | -0.5% (inactive) | 
38 | O=c1c2ccc([N+](=O)[O-])c3cccc(c32)c2nc3ccccc3n12 | 10.2% (inactive) | 
39 | CCOc1cc(N2CCOCC2)c(OCC)cc1NC(=O)COC(=O)c1cc2ccccc2cc1O | -0.9% (inactive) | 
40 | CCC1=NN2C(=N)/C(=C\c3cccn3-c3ccc(Cl)cc3)C(=O)N=C2S1 | 30.5% (inactive) | 
41 | CCN(CC)S(=O)(=O)c1ccc(C(=O)Nc2nnc(-c3ccco3)o2)cc1 | 9.7% (inactive) | 
42 | COc1cc(/C=N/NC(=O)c2cccc(S(=O)(=O)N3CCCCC3)c2)cc(Br)c1O | 1.7% (inactive) | 

Row | Structure (SMILES) | inhibition (at 20 µM) | inhibition [1] [%]
43 | Cc1cc(C)n2nc(C(=O)N/N=C/c3ccco3)nc2n1 | -0.3% (inactive) | 
44 | O=C(CN(c1ccc(F)cc1)S(=O)(=O)c1ccc2c(c1)OCCO2)NCC1CCCO1 (centres undefined) | 1.4% (inactive) | 
45 | C[C@H](NC(=O)c1nc[nH]c1C(=O)NC(c1ccccc1)c1ccccc1)C(=O)OCc1ccccc1 | 2.7% (inactive) | 
46 | O=C(O)c1ccc(COc2ccccc2/C=C2\NC(=O)N(Cc3ccc(F)cc3)C2=O)cc1 | 37.2% (inactive) | 
47 | O=C1NN(c2ccccc2)C(=O)/C1=C/c1ccc(Sc2cccc3ccccc23)o1 | 71.8% (active) | 
48 | O=C(Cc1cccs1)N/N=C/C=C\c1ccco1 | 69.7% (active) | 
49 | CCOC(=O)Cn1c(=O)n(Cc2ccc(C)cc2)c(=O)c2cccnc21 | 1.3% (inactive) | 
50 | Cn1c(SCC(=O)Nc2ccc3c(c2)OCCO3)nnc1C1CC1 | 0.2% (inactive) | 
51 | Cc1ccc(C)c(NC(=O)c2ccccc2NS(=O)(=O)c2cc([N+](=O)[O-])ccc2C)c1 | 47.1% (inactive) | 
52 | N#C/C(=C\c1ccc(N2CCOCC2)o1)C(=O)Nc1ccc(O)cc1 | 148% (inactive) | 
53 | CC(C)N1CCc2c(sc(NC(=S)NC(=O)c3ccccc3)c2C#N)C1 | 81% (active) | 
54 | Oc1[nH]c2ccccc2c1N=Nc1ccccc1 | 146% (inactive) | 
55 | COc1ccc2cc(C#N)c(N3CCOCC3)nc2c1 | 2.4% (inactive) | 
56 | Clc1ccccc1OCCN1CCC(Cc2ccccc2)CC1 | -0.6% (inactive) | 
57 | COc1ccc2nc(SCC(=O)Nc3nonc3C)[nH]c2c1 | 0.1% (inactive) | 
58 | COC(=O)c1ccc(COc2ccccc2/C=N/Nc2cccc(C(=O)O)c2)cc1 | 37% (inactive) | 
59 | c1ccc(Oc2ccc(-n3cnnn3)cc2)cc1 | -0.6% (inactive) | 
60 | COC(=O)c1sc(N2C(=O)C(O)=C(C(=O)c3ccc(C)o3)C2c2ccc(OC)c(OC)c2)nc1C (centres undefined) | 15.3% (inactive) | 
61 | O=C(Cc1cccs1)N/N=C/c1ccco1 | 5% (inactive) | 
62 | CCSc1nnc(-c2cccs2)o1 | 1.8% (inactive) | 
63 | CS(=O)(=O)N(CC(=O)Nc1ccccc1C(=O)N1CCCC1)c1ccccc1Br | -0.2% (inactive) | 
